Screening data from PubChem BioAssay.
ERG Ets-DNA blk = inhibitors of human ERG Ets domain-DNA interaction; fluorescence polarization, His-ERG Ets domain / labelled DNA; Potency, µM (highest dose often 76.9 µM), without a hit: at the highest dose FP activity, negative = inhibition, hits mostly inhibitors; 370,000 compounds, 0.028% hits; AID 624246; active = well fitted inhibition curve with a large enough effect in the polarisation, with a control signal flat; the % refers to the polarisation;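 note: polarization taken with two DNA probes labelled with fluorescein and Texas red; potency is the fitted concentration of half-maximal effect; % of control where 0% means no effect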
Target sequence (P11308 whole entry, looked up, the tested form may be a part): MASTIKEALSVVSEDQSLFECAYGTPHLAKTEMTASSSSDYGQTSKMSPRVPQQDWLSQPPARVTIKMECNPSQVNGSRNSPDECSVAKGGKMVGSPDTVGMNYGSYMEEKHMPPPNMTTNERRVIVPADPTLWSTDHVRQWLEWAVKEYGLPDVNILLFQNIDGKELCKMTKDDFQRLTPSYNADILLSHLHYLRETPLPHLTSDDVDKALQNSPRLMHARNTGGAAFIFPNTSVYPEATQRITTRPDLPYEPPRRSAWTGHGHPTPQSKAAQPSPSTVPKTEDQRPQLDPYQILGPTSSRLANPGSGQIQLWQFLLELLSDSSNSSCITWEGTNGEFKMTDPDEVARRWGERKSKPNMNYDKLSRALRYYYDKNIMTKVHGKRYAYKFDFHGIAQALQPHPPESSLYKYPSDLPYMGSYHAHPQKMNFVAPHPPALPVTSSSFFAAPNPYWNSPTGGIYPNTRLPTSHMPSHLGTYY
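His-tagged ERG Ets domain (1 uM in the protein solution; 300mM KCl, 50mM Tris-HCl, 1mM EDTA, 1mM DTT, pH 7.5) received compound, then a probe mix of 5 nM fluorescein-DNA and 100nM Texas-615-DNA. Fluorescence polarization was read for both dyes.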
D1 PAM = potentiators of human D1 dopamine receptor. P21728. HEK293 TREx D1 cells, calcium flux, dopamine EC20 potentiation. potentiation, % at 10 µM. 360,000 compounds, 0.036% hits. AID 504651; in the data active = potentiation above about 30%; note: 0% is about no effect
D3 antag = D3 dopamine receptor (human) antagonism | AID 652054 | 360,000 compounds, 2.5% hits | P35462 | max response, negative = inhibition, % | D3R cells, DiscoveRx beta-arrestin luminescence, antagonist mode; stronger effect = lower value; in the data active = max response below about -50%; note: % is set by controls: 0 for no effect and ±100 for the full control effect
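Cells expressing the human receptor were seeded at 1500 cells/well, incubated overnight at 37 degrees C in 5% CO2, then exposed to library compounds with dopamine controls for 90 minutes at 37 degrees C before luminescent detection.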
D1 antag = human D1 dopamine receptor antagonism | 360,000 compounds, 3.2% hits | HEK293 TREx D1 cells, calcium flux, dopamine EC80; stronger effect = lower value | P21728 | activity change, negative = inhibition, % at 10 µM | AID 504652; in the data active = activity change below about -30%; note: % is set by controls: 0 for no effect and ±100 for the full control effect
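Kinetic fluorescence of a calcium dye serves as the read-out. D1-expressing Hek293 Trex cells, induced overnight at 30 C, are exposed to compound for 180 s before an EC80 dopamine addition, then read 180 s further.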
D1 ag = activates the human D1 dopamine receptor; P21728; HEK293 T-REx D1 cells, calcium flux, agonist mode; activation, % at 2 µM; 360,000 compounds, 1% hits; AID 504660; in the data active = activation above about 30%; note: 0% is about no effect
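Tetracycline-induced HEK293 TREx D1 cells, force-coupled to calcium signalling, were dye-loaded with a no-wash calcium kit. Compound was pin-added after a 10 s baseline. Fluorescence was read kinetically at 1 cycle/s for 180 s, with calcium rises flagged as agonism.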
DRD3 agonist = agonists of human D3 dopamine receptor; P35462; D3R DiscoveRx beta-arrestin cells, luminescence, 90 min; max activation, %; 410,000 compounds, 0.58% hits; in the data active = max activation above about 30%; note: 0% is about no effect
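Cells at 1500/well, incubated overnight, then treated with pinned compounds (dopamine as control) for 90 min at 37 degrees C. DiscoveRx reagent added for 30 - 60 minutes at room temperature; luminescence read.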
An asterisk follows results filed as active; ? = inconclusive; . = no result shown; ! = not active in a repeat. Sampled rows, rich in hits. Any-hit rate of the full collection: about 6.1%.

SMILES	ERG Ets-DNA blk	D1 PAM	D3 antag	D1 antag	D1 ag	DRD3 agonist
COC(=O)c1ccc(CN2CCN(C3CCCCC3)C(CCO)C2)cc1 (stereo not drawn)	-6%	-1	7	0	-1	-6
COc1ccc(OC)c(CCNC(=O)CC2(CC3=NS(=O)(=O)c4ccccc4N3)CCCC2)c1	-10%	-3	16	-20	-1	-4
CCC(C)NCCCOc1ccc([N+](=O)[O-])cc1 (stereo not drawn)	-5%	-7	-17	-7	7	16
O=C(CSc1nn(-c2ccccc2)c(=S)s1)Nn1cnnc1	3%	-7	-85*	2	2	0
CN(C)c1cccc(CNC(=O)c2csc(COCCO)n2)c1	.	.	-14	.	.	6
Cn1c(=O)oc2cc(S(=O)(=O)Nc3ccccc3O)ccc21	4%	-6	-3	-40*!	7	1
CCOC(=O)N1CCN(C2CC(=O)N(c3ccc(F)cc3)C2=O)CC1 (stereo not drawn)	.	4	13	0	0	2
Cc1ccccc1CSCc1nc2ccccc2[nH]1	12%	-9	4	-30*	13	-5
O=S(=O)(NCc1ccccc1Cl)c1ccc(-n2cnnn2)cc1	5%	3	-13	-8	2	0
CS(=O)(=O)N1CCN(C(=O)c2ccncc2)CC1	-2%	4	0	-9	2	6
CN(CCCNC(=O)C1CCC(=O)N1Cc1ccccc1Cl)c1ccccc1 (stereo not drawn)	5%	1	13	-10	1	-21
Cn1nc(C(=O)NCCCN2CCCCC2)c2c1-c1ccccc1SC2	-2%	-5	-7	-30*	5	-16
C/C(CCc1ccco1)=N/NC(=O)CCC(=O)Nc1ccc(Br)cc1	2%	-4	13	-9	0	-7
COc1ccc(NC(=O)Cc2csc(COc3cccc(C)c3)n2)c(OC)c1	2%	2	.	3	0	-13
CCOC(=O)c1cc2c(ccn2C)n1CC(=O)N1CCN(c2cccc(C(F)(F)F)c2)CC1	8%	1	?	-38*	3	-2
CC(C)Oc1ccc(CCC(=O)NNC(=O)CCC(=O)O)cc1	8%	4	7	-2	5	3
O=C(CNC(=O)c1ccccc1F)N/N=C/c1cccs1	-4%	-3	2	1	4	-7
O=C(Cn1cc2c(n1)CCCC2)NCCCN1CCN(c2ccccc2F)CC1	-2%	-8	-83*	-35*	0	1
Nc1[nH]ncc1N=Nc1ccc(Cl)cc1	2%	-18	-23	-22	3	0
CC(C)Oc1cccc(C(=O)C2CCCN(Cc3cccn3-c3ccccn3)C2)c1 (stereo not drawn)	4%	-10	-14	-19	20	-12
COC(=O)[C@@H]1[C@@H](C#N)C2(c3ccccc3-c3ccccc32)N(c2ccc(Cl)cc2)N1C#N	-1%	-6	-54*	1	4	-6
Cc1ccc(-n2nc(C)cc2NC(=O)c2ccc(C)s2)cc1	6%	-4	?	3	1	-4
COc1ccc([N+](=O)[O-])cc1NC(=O)C(C)OC(=O)c1cccnc1 (stereo not drawn)	-13%	2	1	15	1	5
CCC1=NN(C(=O)C(=O)Nc2ccc(OC)cc2)C(O)(C(F)(F)F)C1 (stereo not drawn)	.	-5	-159*	-7	7	-36
Nc1c(C(=O)N/N=C/c2ccc([N+](=O)[O-])cc2)cnn1-c1ccccc1	-2%	-7	0	-12	3	-2
SMILES	ERG Ets-DNA blk	D1 PAM	D3 antag	D1 antag	D1 ag	DRD3 agonist
O=C(CCCN1CCC(O)(c2cccc(C(F)(F)F)c2)CC1)c1ccc(F)cc1	5%	2	-61*	0	61*	0
CCOc1ccc(NC(=O)CN2CCN(c3ccccc3C)CC2)cc1S(=O)(=O)N1CCCC1	-17%	-6	-62*	2	1	-24
Cc1ccc(NC(=O)COc2ncnc3ccccc23)cc1S(=O)(=O)N1CCOCC1	2%	-8	20	-5	2	-6
CCOC(=O)N1CCN(S(=O)(=O)N2CCCC(C(=O)NCCc3ccccc3)C2)CC1 (stereo not drawn)	6%	-4	1	-5	-1	0
CCOC(=O)c1c(-c2ccc(C)cc2)csc1NC(=O)/C(C#N)=C/c1ccc(O)c(OC)c1	14%	5	-4	2	111*	1
Fc1cccc(CSc2nc(NCCc3ccccc3)c3ccccc3n2)c1	5%	-5	.	-46*	24	7
CCOc1cccc(-c2nnc3sc(COc4ccccc4)nn23)c1	-5%	0	22	12	5	38*
OC(COCc1ccc(Cl)cc1)CN1CCc2ccccc2C1 (stereo not drawn)	-9%	3	-72*	7	9	-11
CC1C/C(=N/N2C(=O)CSC2=S)CC(C)(C)C1 (stereo not drawn)	24%	-8	-63*	19	8	-7
Cc1nc(NS(=O)(=O)c2ccccc2)sc1NC(=O)OC(C)C	.	-5	-17	-1	2	-12
O=C(NCc1ccncc1)c1ccc(Cl)c(S(=O)(=O)N2CCOCC2)c1	-6%	2	18	2	1	2
COc1ccccc1N1CCN(CCCCOc2ccc(C)cc2C)CC1	17%	-9	-86*	-19	2	-11
O=[N+]([O-])c1c(Nc2ccccc2O)cc(Cl)c2nonc12	12%	-4	-140*	-26	2	-33
CCc1ccccc1NC(=O)c1cccc(NC(=O)/C=C/c2ccco2)c1	7%	-18	10	-36*	9	7
CCCN(CCC)S(=O)(=O)c1ccc(NC(=O)c2cc(C(=O)OC)cc([N+](=O)[O-])c2)cc1	9%	1	-19	-38*	1	-5
Cc1noc(C)c1C(=O)Nc1ccccc1N1CCCC1	13%	5	1	-6	0	1
CNC(=O)c1ccc(Nc2nnc(-c3ccc(C)c(S(N)(=O)=O)c3)c3ccccc23)cc1	8%	-5	3	5	2	3
O=C(CSc1nnc(N2CCCC2)n1-c1ccccc1Cl)N1CCN(c2ccccn2)CC1	-7%	-3	5	-52*	-1	3
COc1ccccc1CCNC(=O)Cn1ccc2cc(S(=O)(=O)N3CCCCC3)ccc21	0%	0	.	-9	5	1
CCC(=O)c1ccc(OCC(O)CNCCc2ccc(Cl)cc2)cc1 (stereo not drawn)	-3%	-6	-20	-15	62*	-5
